Assay outcomes from PubChem.
A selection: hits, their analogues and other compounds. The true share with any hit is near 19%.
DT40 TDP1 no CPT: qHTS for Inhibitors of human tyrosyl-DNA phosphodiesterase 1 (TDP1): qHTS in cells in absence of CPT | AID 686978, 2013 | 15% of 420,000 active | DT40 Tdp1-/- hTDP1 cells, no CPT, ATP luminescence, 48 h | Potency, µM (doses to about 46.2 µM), without a hit: top-dose activity change, negative = growth inhibition, hits mostly inhibitors; further: nearly all actives have a fitted effect of over 55% in size
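Camptothecin absent (DMSO only). Human TDP1-complemented DT40 knockout cells, 400 cells/well, 37 °C for minimum 48 hr; ATP measured via CellTiter-Glo, 30 min dark incubation, luminescence.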
VP16 counter: inhibits Gal4-VP16 luciferase reporter, ROR gamma counter-screen; Potency, µM (series often up to 53.6 µM), for inactives: at the highest dose activity, negative = inhibition, usual class: inhibitors; 3.5% of 310,000 active; AID 2546; Drosophila S2 Gal4-VP16 UAS-luciferase, luminescence, 20 h;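 further: Gal4-VP16 expression switched on by copper sulfate through the metallothionein promoter; nearly all actives have a fitted effect of over 50% in size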
RORgamma inh: inhibitors of mouse ROR gamma transcriptional activity; AID 2551; 5.4% of 310,000 active; Drosophila S2 Gal4-RORgamma UAS-luciferase reporter, 20 h; Potency, µM (highest dose often 53.6 µM), inactives show at the top dose activity change, negative = inhibition, most hits filed as inhibitors; P51450; further: nearly all actives have a fitted effect of over 60% in size
Target sequence (P51450 whole entry, looked up, the tested form may be a part): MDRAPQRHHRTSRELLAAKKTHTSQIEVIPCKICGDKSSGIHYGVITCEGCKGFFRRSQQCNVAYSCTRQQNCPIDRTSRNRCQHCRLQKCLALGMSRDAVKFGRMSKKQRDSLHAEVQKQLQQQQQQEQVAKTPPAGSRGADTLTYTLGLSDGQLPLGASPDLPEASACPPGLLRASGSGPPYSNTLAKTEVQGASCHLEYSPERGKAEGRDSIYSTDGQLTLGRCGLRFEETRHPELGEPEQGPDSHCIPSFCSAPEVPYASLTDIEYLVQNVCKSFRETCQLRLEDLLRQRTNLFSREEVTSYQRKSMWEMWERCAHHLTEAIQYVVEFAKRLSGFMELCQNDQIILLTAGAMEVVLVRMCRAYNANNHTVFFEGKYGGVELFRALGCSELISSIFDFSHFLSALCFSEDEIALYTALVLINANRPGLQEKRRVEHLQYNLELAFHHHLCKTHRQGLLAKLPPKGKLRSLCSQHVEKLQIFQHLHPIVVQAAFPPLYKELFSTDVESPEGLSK
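Stable Schneider cell line, Gal4 DNA-binding domain fused to ROR gamma, UAS-luciferase. Cmpd 1 hr RT → CuSO4 700 uM final → 20 hr RT → luciferase reagent 10 min → luminescence.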
TDP1 cell CPT: DT40-hTDP1 cell growth loss with CPT; chicken DT40 Tdp1-/-;hTDP1 cells + 20 nM CPT, ATP luminescence, 48 h; Potency, µM (series often up to 46.2 µM), without a hit: top-dose activity change, negative = growth inhibition, most hits filed as inhibitors; 12% of 420,000 active; AID 686979; further: nearly all actives have a fitted effect of over 55% in size
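Chicken DT40 Tdp1-/- cells complemented with human TDP1, 400 cells/well, exposed to compounds plus 20 nM camptothecin for at least 48 h at 37 C; viability read as ATP content by CellTiter-Glo luminescence.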
TDP1 block: blocks human tyrosyl-DNA phosphodiesterase 1 | recombinant TDP1, AlphaScreen DNA substrate cleavage | 0.28% of 350,000 active | AID 485290 | Potency, µM (highest dose often 130 µM), without a hit: at the highest dose activity change, negative = inhibition, actives largely listed as inhibitors | Q9NUW8; further: nearly all actives have a fitted effect of over 40% in size
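Steps: enzyme plus compound, 15 min RT; add biotin/phosphotyrosine-FITC oligonucleotide (15 nM final), react 5 min; add donor/acceptor beads (10 ug/ml final), 10 min; read AlphaScreen. Tdp1 at 1 nM final.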
The depositor's hits bear a star; ? = inconclusive; nt = no result given; [ ] = another dose, or the depositor's remark. The call rests on the fitted dose curve; in most records, active means well fitted curve in the direction sought with a large enough effect; inconclusive means small, poorly fitted or top-dose-only effect, or another doubt; inactive means no such curve, though single readings can be large; an effect the other way counts as inactive or inconclusive. On the % scale 0 is the no-effect control and ±100 the full control effect; potency means the concentration at half of the fitted maximal effect.

SMILES | DT40 TDP1 no CPT | VP16 counter | RORgamma inh | TDP1 cell CPT | TDP1 block
Cc1ccccc1Nc1nnc(SCC(=O)Nc2ccccc2[N+](=O)[O-])s1 | -18% | -16% | ? | -9% | -1%
O=C(COC(=O)c1ccc([N+](=O)[O-])o1)Nc1cccc(S(=O)(=O)N2CCOCC2)c1 | -12% | 7.1µM* | ? | -6% | 6%
Cc1cc(Cl)c(S(=O)(=O)NC2CCCC2)cc1OCC(=O)NC1CCCCC1 | 23µM* | -26% | -11% | 26µM* | -11%
COCCn1c(SCC(=O)c2c[nH]c3ccccc23)nc2cc(C(=O)NCC(C)C)ccc2c1=O | -19% | nt | nt | ? | -3%
CCCc1ccc(OCC(O)CN2CCc3ccccc3C2)cc1 (centres undefined) | ? | ? | -17% | ? | nt
CC(C)Cc1nnc(NC(=O)C2CCCC2)s1 | -33% | -12% | -5% | 2% | 9%
COC(=O)c1c(OCc2cccnc2)cc(=O)n2c1CCN(C(=O)c1cccc(N(C)C)c1)CC2 | -8% | nt | nt | -6% | nt
CCOc1ccc(N2C(=O)C(Cl)=C(Nc3ccccc3O)C2=O)cc1 | 13µM* | 6% | 33% | 21µM* | 12%
Cc1ccccc1Cn1c(CN2CCN(c3ccc(F)cc3)CC2)nc2c1c(=O)n(C)c(=O)n2C | nt | 0% | 2% | nt | 0%
Cc1cccc(NC2(C(=O)O)CCCC2)c1 | ? | nt | nt | 12% | nt
CN(Cc1ccon1)Cc1cn[nH]c1-c1ccc(-c2ccccc2)cc1 | ? | 12% | 32% | -15% | 7%
O=S(=O)(Cc1ccccc1)N=Nc1c(O)[nH]c2ccc(Br)cc12 | 18µM* | -7% | -5% | 13µM* | 7%
COc1cc(OC)cc(C(=O)N[C@@H](CCSC)c2nc3ccccc3[nH]2)c1 | ? | -1% | -14% | ? | 5%
N#Cc1ccccc1OCC(=O)N1N=C(c2cccs2)CC1c1ccco1 (centres undefined) | ? | nt | nt | ? | 4%
COc1cccc(N/C(N)=N/c2nc(C(F)(F)F)cc(=O)[nH]2)c1 | ? | ? | -6% | 10µM* | 4%
O=C(NCCCc1ccccc1)c1c(O)nc2sccn2c1=O | ? | nt | nt | ? | 0%
CCc1ccc(C(O)(CC)C(CN2CCOCC2)c2ccccc2)cc1 (centres undefined) | ? | -4% | 21% | ? | nt
O=C(c1ccc2nc[nH]c2c1)N1CCN(c2cccc(C(F)(F)F)c2)CC1 | 16µM* | -15% | ? | ? | 5%
COc1ccc(Oc2ccc(/C=C/C(=O)c3ccc(O)cc3)cc2[N+](=O)[O-])cc1 | 15µM* | ? | ? | ? | 11%
Cc1ccc(C)c(COC(=O)c2cc(S(=O)(=O)N3CCCCC3)ccc2N2CCOCC2)c1 | 13µM* | nt | nt | ? | 0%
COC(=O)CC1Oc2ccccc2-n2cc(-c3ccc(Cl)cc3)nc21 (centres undefined) | 1.8µM* | nt | nt | 7.3µM* | 5%
O=C(c1cnn(C(=O)c2ccccc2)c1)c1ccccc1O | ? | 9% | -4% | 9% | 3%
Cc1cc(N2CCCC2)ccc1NC(=O)COc1cccc(C(F)(F)F)c1 | 4.6µM* | ? | 11µM* | 8.2µM* | 4%
Cc1noc(C)c1CSc1nc2ccccc2c(=O)n1-c1ccc(Cl)cc1 | 15µM* | 5% | 11µM* | 18µM* | 7%
CCc1ccc(-n2nc3ccc(NC(=O)c4ccc5c(c4)OCO5)cc3n2)cc1 | ? | 9% | 8% | 21µM* | 0%
SMILES | DT40 TDP1 no CPT | VP16 counter | RORgamma inh | TDP1 cell CPT | TDP1 block
COc1cccc(CNC(=O)Nc2cccs2)c1 | ? | 4% | 1% | 7.3µM* | 10%
CCOC(=O)Cc1csc(N/N=C\c2cccc(Br)c2)n1 | ? | ? | 10µM* | 13µM* | 7%
CCCCCCSc1cc(C)nc2ncnn12 | 12µM* | 5% | -12% | 16µM* | 2%
O=C(Cc1cccc2ccccc12)Nc1nnc(-c2cccc([N+](=O)[O-])c2)s1 | -26% | 2% | -17% | ? | 4%
CC1=NNC(=O)/C1=C\c1cn(-c2ccccc2)nc1-c1ccc(F)cc1 | 1.5µM* | 5µM* | 4.5µM* | 3.7µM* | -4%
CCCNC(=O)NS(=O)(=O)c1cnccc1Sc1ccc(Cl)c(Cl)c1 | 0% | 0% | -27% | -5% | 6%
Cc1ccc2c(Cl)cc(Cl)c(OCC(=O)Nc3ccc(C)c(S(=O)(=O)N(C)C)c3)c2n1 | nt | 7.1µM* | 7.1µM* | nt | 5%
CCN(CC)c1ccc(/C=N/NC(=O)c2cccc(S(=O)(=O)Nc3ccccc3OC)c2)cc1 | -16% | 8.9µM* | 6.3µM* | -17% | 0%
O=C1CCCN1CCC12CC3CC(CC(C3)C1)C2 | 21µM* | -19% | ? | ? | nt
Cc1ccc(CN2CCN(Cc3c[nH]c4ccccc34)CC2CCO)o1 (centres undefined) | ? | 1% | 1% | 7.3µM* | 6%
CC(=O)c1c(CSc2ccccc2)oc2ccc(O)c(CN(C)C)c12 | ? | -5% | 3% | 23µM* | nt
Cc1ccc(NC(=O)COC(=O)CCC(=O)c2ccc(C(C)(C)C)cc2)c([N+](=O)[O-])c1 | 15µM* | -20% | 9% | ? | 4%
Cc1nnc(NC(=O)c2cccc(S(=O)(=O)N3CCN(C)CC3)c2)s1 | -25% | nt | nt | -11% | nt
O=C(CSc1nc2cc(Cl)ccc2c(=O)n1Cc1ccco1)Nc1ccc(S(=O)(=O)N2CCOCC2)cc1 | -20% | -3% | 6% | -24% | 4%
Cc1ccc(C)c(S(=O)(=O)N2CCN(C(=O)[C@H](Cc3ccccc3)NC(=O)c3ccco3)CC2)c1 | 16µM* | nt | nt | 23µM* | 3%
O=C(NC(=S)Nc1nc(-c2ccccc2)cs1)c1cccnc1 | -3% | -13% | 4µM* | 5% | 2%
COc1ccc(C(=O)N[C@H](C(=O)Nc2cccc(S(=O)(=O)N3CCOCC3)c2)C(C)C)cc1 | 18µM* | nt | nt | -28% | nt
CCc1ccccc1OCC(=O)Nc1nc(-c2cccnc2)cs1 | 3.3µM* | 11µM* | 3.2µM* | 3.3µM* | 9%
Cc1ccccc1CN1CCc2nc(N3CCN(c4ncccn4)CC3)ncc2C1 | 21µM* | nt | nt | ? | 6%
Cc1ccc(-c2[nH]ncc2/C=N/n2c(COc3ccccc3)nc3ccccc3c2=O)cc1 | ? | ? | ? | ? | -1%
O=C(NCc1cn(-c2ccccc2)nc1-c1ccccc1)c1ccc([N+](=O)[O-])cc1 | ? | 7.1µM* | ? | ? | 3%
CCOC(=O)C(Oc1ccc2c(-c3ccc(OC)cc3)cc(=O)oc2c1C)c1ccccc1 (centres undefined) | ? | 4% | -1% | 16µM* | 0%
COc1ccc(CN(C)CC(=O)Nc2cc3oc4ccccc4c3cc2OC)c(OC)c1 | 10µM* | -18% | ? | 13µM* | 2%
Cc1c(NC(=S)NC(=O)C(C)(C)C)cccc1[N+](=O)[O-] | ? | 20µM* | 14µM* | -3% | 2%
CC(=O)Nc1ccc(NC(C)=O)c(NC2OCC(O)C(O)C2O)c1 (centres undefined) | -5% | -9% | 16% | -5% | 1%
